We go through 51 compounds from PubChem BioAssay AID624296 (National Center for Advancing Translational Sciences (NCATS), 2012).

Where “and” joins values, the source holds several entries; their conditions need not be identical. Identical values can stand only once. The whole screen tested about 350,000 compounds, of which about 9,900 (2.8%) were called active. Inconclusive results (about 15%) are left out. Calls follow the shape of the dose curve; as a rule, active = well fitted activation curve with a large enough effect; inconclusive = small, poorly fitted or top-dose-only effect; inactive = no such curve, though single readings can be large or run the other way. The entries come from a sample that favours actives as a whole. Some structures have more than one record in an assay (separate samples or runs), and their calls can disagree.
Potency is read from the fitted curve at half-maximal effect.

This test in a line: A quantitative high throughput screen for small molecules that induce DNA re-replication in MCF 10a normal breast cells. Also: nearly all actives have a fitted effect of over 50% in size. As to activity, positive = re-replication: % of control where 0% means no effect. Particulars: MCF 10A DNA re-replication, Hoechst nuclear intensity, 48 h; series mostly up to 46.1 µM; activity, positive = re-replication: at the top concentration.
Consider `CCCOc1ccccc1C1CC(=O)Nc2cc3c(cc21)OCO3` (stereo unspecified), for which the Potency is 6.51 µM (active).

As for `COc1ccc(CNC(=O)CN2C(=O)NC3(CCCc4sccc43)C2=O)cc1` (stereo unspecified), the “activity, positive = re-replication” value is 2.5% (inactive).

Take `Cc1ccc(NC(=O)CCCNC(=O)c2ccc(Cl)cc2)cc1S(=O)(=O)N1CCCCC1`: the “activity, positive = re-replication” value was 29.3% (inactive).

As for `COc1ccccc1Cn1c(=S)[nH]c2cc(C(=O)N3CCN(C)CC3)ccc2c1=O`, the “activity, positive = re-replication” value was 29.4% (inactive).

For the compound `Cc1noc(C)c1NC(=O)Nc1ccc2c(c1)C(=O)N([C@H](C)CO)C[C@H](C)[C@@H](CN(C)C(=O)Nc1ccccc1)O2`, the “activity, positive = re-replication” value is -0.387% (inactive).

For `O=C(CN1CCC(O)(c2ccccc2)CC1)Nc1ccc2c(c1)OCCO2`, the “activity, positive = re-replication” value was -3.64% (inactive).

Take `CC(=O)n1cc([C@H]2C=C(C(=O)N3CCOCC3)O[C@@H](OCc3ccc(CO)cc3)C2)c2ccccc21`: the “activity, positive = re-replication” value is -18.7% (inactive).

Consider `COc1ccc(-c2nc(CS(=O)CC(=O)NCc3ccccn3)c(C)o2)cc1` (stereo unspecified), for which the “activity, positive = re-replication” value is -0.718% (inactive).

On to `COc1ccc(S(=O)(=O)Nc2ccc3cn[nH]c3c2)cc1[N+](=O)[O-]`, for which the “activity, positive = re-replication” value was -2.12% (inactive).

In the case of `COc1cccc2cc(S(=O)(=O)c3ccc(C)cc3)/c(=N/NS(=O)(=O)c3ccc(C)cc3)oc12`, the “activity, positive = re-replication” value is 18.1% (inactive).

In the case of `COc1ccc([C@H]2CC(=O)C=C(c3ccc(OC(F)(F)F)cc3)C2)cc1OC`, the “activity, positive = re-replication” value is 6.41% (inactive).

Take `Cc1cc(C)n(-c2nnc(N3CCN(c4ccccc4)CC3)nn2)n1`: the “activity, positive = re-replication” value was 1.27% (inactive).

On to `Cc1cc(C)nc(S/C=C/C(=O)c2ccccc2)n1`, for which the Potency was 1.3 µM (active).

As for `O=C(Nc1nnc(SCc2c(Cl)cccc2Cl)s1)c1cccc([N+](=O)[O-])c1`, the “activity, positive = re-replication” value is 21% (inactive).

Turning to `CCc1noc(C)c1C(=O)Nc1nc2ccc(OC)cc2s1`, the “activity, positive = re-replication” value was -2.02% (inactive).

For `CCOc1ccc(N2C(=O)CSC2=NC#N)cc1`, the “activity, positive = re-replication” value is 0.981% (inactive).

On to `CC1CCN(C(=S)c2cccc(O)c2)CC1`, for which the Potency is 1.46 µM (active).

With `CC(=O)NCC(=O)NC1CCCc2c1cnn2-c1ccccc1F` (stereo unspecified), the “activity, positive = re-replication” value was -1.44% (inactive).

As for `CN(C)c1ccc(/C=N/N(Cc2ccccc2)c2ccccc2)cc1`, the “activity, positive = re-replication” value is 14.1% (inactive).

Turning to `Cc1cc(OCCCC(=O)Nc2cc(S(=O)(=O)N3CCOCC3)ccc2N2CCOCC2)ccc1Cl`, the “activity, positive = re-replication” value is -5.32% (inactive).

As for `O=C(NC1CCCCC1)c1cc([N+](=O)[O-])ccc1N1CCOCC1`, the “activity, positive = re-replication” value is -1.83% (inactive).

For the compound `COc1ccccc1NC(=O)C1CCCN1S(=O)(=O)c1ccc(Cl)cc1` (stereo unspecified), the Potency was 18.4 µM (active).

For `O=S(=O)(NCc1ccccn1)c1ccc(F)cc1`, the “activity, positive = re-replication” value was -2.88% (inactive).

Turning to `CCOC(=O)c1cnc(SCC(=O)Nc2ccccc2C(=O)OC)nc1N`, the “activity, positive = re-replication” value was 16.1% (inactive).

Consider `O=C(CCN1CCc2ccccc2C(O)(c2ccccc2)C1)c1ccc2c(c1)OCCO2` (stereo unspecified), for which the Potency is 6.51 µM (active).

For the compound `Cc1ccc(Cn2c(C)c3cnn(CC(=O)NCCN4CCOCC4)c(=O)c3c2C)cc1`, the “activity, positive = re-replication” value was -2.54% (inactive).

Turning to `O=C1c2ccccc2C(=O)N1CCCCCCN1C(=O)c2ccccc2C1=O`, the “activity, positive = re-replication” value was -5.68% (inactive).

As to `O=[N+]([O-])c1ccc(C=NN=Cc2ccc([N+](=O)[O-])cc2)cc1`, the “activity, positive = re-replication” value was -0.0464% (inactive).

In the case of `COc1ccc(Cl)cc1C=CC=NNC(=O)c1ccncc1`, the “activity, positive = re-replication” value is 0.633% (inactive).

For the compound `CCOc1cccc2cc(C(=O)OCC(=O)Nc3c(C)cccc3CC)c(=O)oc12`, the “activity, positive = re-replication” value is -4.55% (inactive).

With `O=C(NCC1CCCCC1)NCC1CCCCC1`, the “activity, positive = re-replication” value was -1.83% (inactive).

Regarding `O=C(Cc1ccc([N+](=O)[O-])cc1)NCCc1ccc2c(c1)OCO2`, the “activity, positive = re-replication” value was 1.24% (inactive).

`COC(=O)Cc1csc(/N=C/c2c(O)n(-c3cccc(C(F)(F)F)c3)c(=O)c3ccccc23)n1`: the Potency entry is “inactive and 3.26 µM (active)”.

Take `Cc1ccc(C(=O)/C=C/c2c(C)nn(-c3ccccc3)c2Cl)cc1`: the Potency is 16.4 µM (active).

Take `COc1ccc(S(=O)(=O)N2CCN(C(C)C(=O)Nc3ccc(C(C)C)cc3)CC2)cc1` (stereo unspecified): the “activity, positive = re-replication” value was 6.39% (inactive).

On to `Nc1c(N(Cc2ccco2)C(=O)c2cccc(F)c2)c(=O)[nH]c(=O)n1Cc1ccccc1`, for which the “activity, positive = re-replication” value is -4.93% (inactive).

For the compound `CCN(CC)c1ccc(/C=N/Nc2nc(C)cc(C)n2)c(O)c1`, the Potency is 18.4 µM (active).

For the compound `Cc1ccc(OCCNC(=O)CN2C(=O)NC3(CCCC3)C2=O)cc1`, the “activity, positive = re-replication” value was 11.1% (inactive).

As to `Cc1cccc(NC(=O)CN2C(=O)c3ccccc3C2=O)c1C`, the “activity, positive = re-replication” value is 14.4% (inactive).

Regarding `N#CCC(=O)N/N=C/c1cn(Cc2ccc3ccccc3c2)c2ccccc12`, the Potency was 10.3 µM (active).

On to `CC(=O)c1ccc(NC(=O)C(C)OC(=O)c2ccc(NS(=O)(=O)c3ccc4[nH]c(=O)[nH]c4c3)cc2)cc1` (stereo unspecified), for which the “activity, positive = re-replication” value is -2.03% (inactive).

Consider `COc1ccc(CNCCCn2cnc3c(OCc4ccccc4)ncnc32)cc1`, for which the “activity, positive = re-replication” value is 1.64% (inactive).

For `CC(C)(C)OC(=O)C[C@@H]1C/C=C\C[C@H](CC(=O)N[C@@H](CO)Cc2ccccc2)C(=O)N[C@H](Cc2ccccc2)COC1=O`, the “activity, positive = re-replication” value is 2.81% (inactive).

For the compound `O=C(O)c1ccccc1/C=N/Nc1ccc(S(=O)(=O)Nc2ccc(Cl)cc2)cc1[N+](=O)[O-]`, the “activity, positive = re-replication” value is 27.4% (inactive).

On to `CC(=O)NC1=NN(C(C)=O)C(C)(c2ccc(C)cc2)S1` (stereo unspecified), for which the “activity, positive = re-replication” value is 0.0102% (inactive).

`Cc1ccc(S(=O)(=O)C2(S(=O)(=O)c3ccc(C)cc3)CCCC2)cc1`: the Potency is 8.2 µM (active).

Consider `O=C(CC(=O)c1cccnc1)c1ccccc1`, for which the “activity, positive = re-replication” value was 1.86% (inactive).

`CCCCCCCCCCOC(=O)Cn1c(COc2ccc(C)cc2)[n+](C)c2ccccc21`: the Potency was 23.1 µM (active).

In the case of `FC(F)(F)c1nnc2ccc(N3CCN(c4ccccc4)CC3)nn12`, the “activity, positive = re-replication” value is -15.9% (inactive).

Regarding `CC(C#N)(NC(=O)CN1CCN(S(=O)(=O)c2cc(C(F)(F)F)ccc2Cl)CC1)C1CC1` (stereo unspecified), the “activity, positive = re-replication” value was 6.07% (inactive).

For `CCN(CC(=O)Nc1ccccc1OC)C(=O)CC1CC2CCC1C2` (stereo unspecified), the “activity, positive = re-replication” value is -1.06% (inactive).
